# TrxR1 substrate: qHTS Assay for Substrates of Mammalian Selenoprotein Thioredoxin Reductase 1 (TrxR1): qHTS; Thioredoxin reductase 1, cytoplasmic (Rattus norvegicus), O89049; purified TrxR1 substrate turnover, NADPH consumption readout; Potency, µM (top dose mostly 114 µM), inactives show at the top dose activity change, negative = substrate turnover; hit rate 0.01% among 390,000; note: potency is the fitted concentration of half-maximal effect; % is set by controls: 0 for no effect and ±100 for the full control effect; nearly all actives have a fitted effect of over 50% in size
# Target sequence (O89049 whole entry, looked up): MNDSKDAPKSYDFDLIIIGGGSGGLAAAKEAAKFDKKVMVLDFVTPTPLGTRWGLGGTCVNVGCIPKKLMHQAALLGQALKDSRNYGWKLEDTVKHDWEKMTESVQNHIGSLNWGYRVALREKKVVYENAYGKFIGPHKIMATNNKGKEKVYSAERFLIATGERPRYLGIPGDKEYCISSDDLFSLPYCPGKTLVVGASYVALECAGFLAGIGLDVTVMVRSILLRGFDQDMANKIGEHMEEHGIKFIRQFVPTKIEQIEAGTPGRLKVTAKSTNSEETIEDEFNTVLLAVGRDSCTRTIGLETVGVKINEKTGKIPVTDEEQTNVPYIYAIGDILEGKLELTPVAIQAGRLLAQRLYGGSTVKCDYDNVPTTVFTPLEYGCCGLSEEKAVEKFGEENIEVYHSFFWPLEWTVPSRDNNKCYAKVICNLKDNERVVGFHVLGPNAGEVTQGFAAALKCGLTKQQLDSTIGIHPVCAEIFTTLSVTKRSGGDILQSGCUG
#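 Rat TrxR1, dispensed at 90 nM, was prereduced with 400 uM NADPH (final) for 5 min at ~22 deg C, then incubated with compound 15 min before 400 uM selenite. A first-read NADPH fluorescence drop versus no-compound background flagged substrates.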
# Giardia killer: Small Molecules that selectively kill Giardia lamblia: qHTS; Giardia lamblia trophozoite viability; activity change, % at 7.66 µM, hits read low; hit rate 0.15% among 340,000; in the data active = activity change below about -80%; inconclusive = between about -30% and that limit;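 note: parasites exposed to compound for two days anaerobically before the ATP read; % is set by controls: 0 for no effect and ±100 for the full control effect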
#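 Each well holds 100 Giardia trophozoites and compound. After two days (48 hrs) at 37 deg C in anaerobic conditions, ATP is quantified by luminescence.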
# BRCA1 expr up: qHTS Assay to Identify Small Molecule Activators of BRCA1 Expression. MCF7-BRCA1-FFLuc reporter, luminescence, 48 h; response scale: scaled: vehicle 0%, 10 µM genistein 100%. Potency, µM (highest dose often 46.1 µM), without a hit: at the highest dose activation, usual class: activators. hit rate 1.1% among 380,000; note: potency is the fitted concentration of half-maximal effect; nearly all actives have a fitted effect of over 80% in size
#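 Using MCF7 cells harboring a BRCA1 firefly luciferase reporter, plated 2 h before compound pinning, the screen measured luminescence after 48 h incubation. Responses were normalized to DMSO and 10 microM genistein, then fitted for concentration-effect.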
# IDH1 R132H inh: qHTS for Inhibitors of mutant isocitrate dehydrogenase 1 (IDH1): qHTS. AID 602179, 2012. Potency, µM (titrated, usually from 76.6 µM), for inactives: at the highest dose activity change, negative = inhibition, most hits filed as inhibitors. Isocitrate dehydrogenase [NADP] cytoplasmic (Homo sapiens), O75874. hit rate 0.093% among 390,000. IDH1-R132H enzyme, NADPH consumption, diaphorase/resazurin fluorescence; note: potency is the fitted concentration of half-maximal effect; % is set by controls: 0 for no effect and ±100 for the full control effect; nearly all actives have a fitted effect of over 65% in size
#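 IDH1-R132H (0.5 ug/mL dispensed) in pH 7.5 Tris buffer was preincubated 30 min with compound, then given a substrate mix of 0.016 mM NADPH and 2 mM alpha-KG for 80 min at room temperature; remaining NADPH was read by diaphorase/resazurin fluorescence.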
# TrxR1 inh: qHTS Assay for Inhibitors of Mammalian Selenoprotein Thioredoxin Reductase 1 (TrxR1): qHTS; Thioredoxin reductase 1, cytoplasmic (Rattus norvegicus), O89049; recombinant rTrxR1, NADPH fluorescence consumption, selenite substrate; Potency, µM (top dose mostly 114 µM), for inactives: at the top dose activity change, negative = inhibition, hits mostly inhibitors; hit rate 1% among 390,000; note: potency is the fitted concentration of half-maximal effect; % is set by controls: 0 for no effect and ±100 for the full control effect; nearly all actives have a fitted effect of over 65% in size
#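 Rat TrxR1 (90 nM in the dispensed reagent) was pre-reduced with 400 uM NADPH for 5 min at room temperature, then incubated with compound for 15 min. After 400 uM selenite was added, NADPH fluorescence (Ex 340/Em 450 nm) was followed for 8 min.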
# IL-2 act: qHTS of IL-2 Activators; IL-2 activation reporter assay, cell-based qHTS; stimulated with anti-CD3/CD4/CD28 beads; in transgenic mouse T cells; activation, % (series mostly up to about 46 µM); hit rate 0.065% among 360,000; AID 652025, 2013; in the data active = activation above about 50%; inconclusive = mostly about 30% to 49%; note: 0% is about no effect
#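 Unstimulated transgenic mouse T cells; 60-min compound exposure; bead-based TCR/CD4/CD28 stimulation; 18 h culture, 37 degrees C; dual fluorescence (EGFP, DsRed) plate cytometry.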
# * = called active by the depositor; i = inactive; ? = inconclusive; . = no result given; ! = not active in a repeat; [ ] = remark or other dose. Sampled rows, rich in hits. Any-hit rate of the full collection: about 2.2%. Unless noted, calls come from the whole dose curve; as a rule, active = well fitted curve in the direction sought with a large enough effect; inconclusive = small, poorly fitted or top-dose-only effect, or another doubt; inactive = no such curve, though single readings can be large; an effect the other way counts as inactive or inconclusive.
SMILES,TrxR1 substrate,Giardia killer,BRCA1 expr up,IDH1 R132H inh,TrxR1 inh,IL-2 act
Cc1ccccc1CSc1nc(-c2cccc(F)c2)nc2c1Cc1c(CO)cnc(C)c1O2,3.1%,.,.,-15.6%,-17.2%,.
CCOc1ccccc1C(=O)N1CC(=O)Nc2ccc(Cl)cc2C1c1ccccc1 (stereo not given),-3.6%,.,.,0.7%,23.3%[2.29 µM],.
Cc1cc2nccc(/C=C/c3ccc(N(C)C)cc3)c2cc1C,-11.1%,.,.,.,-13.8%,.
Cc1ccc(N2C(=O)C3C4C=CC(CNC(=S)Nc5ccc(F)cc5)(O4)C3C2=O)cc1 (stereo not given),-12.4%,9.0,-31.5%,-4.9%,15.8µM*,0.0
Cc1cc(/C=C2\NC(=S)N(C)C2=O)ccc1N1CCCC1,0.9%,20.0,5.01µM*,0.8%,7.1%,5.8
CCOc1ccc(N(CC)S(=O)(=O)N2CCCC(C(=O)NCc3ccccc3Cl)C2)cc1 (stereo not given),-12.1%,.,.,-0.2%,14.4%,.
CC(C)CN(C)C(=O)CCc1nnc(Cc2cccc(C(F)(F)F)c2)o1,4.4%,8.1,10µM*,13.0%,18.1%,-0.1
CC(C)COC(=O)NCC12C=CC(O1)C1C(=O)N(c3ccc(Cl)cc3)C(=O)C12 (stereo not given),13.3%[57.1 µM],6.5,-1.5%,7.3%,14.1µM*,-2.5
CC(C)c1ccc(S(=O)(=O)N2CCC(n3c(C(F)(F)F)nc4cccnc43)CC2)cc1,-1.2%[57.1 µM],.,.,3.9%,7.3%[57.1 µM],.
CN(C)CCCO[C@H]1C([C@H](O)CO)O[C@@H]2OC(C)(C)O[C@@H]21 (stereo not given in full),.,.,.,.,2.8%,.
CCOC(=O)Nc1ccc2c(c1)N(C(=O)CCN(CC)CC)c1ccccc1S2=O (stereo not given),5.2%[57.1 µM],-5.9,-85.6%,-1.5%,28.2µM*,-5.3
CCOc1ccc2oc(=O)cc(CN3CCN(c4ccc(OC)cc4)CC3)c2c1,1.5%,.,.,10.2%,12.5%,.
CCCc1nc(-c2ccc(-c3ccc(F)cc3)cc2)no1,3.9%,3.7,3.98µM*,5.0%,23.0%,-2.0
O=C(/C=C/c1ccc(OC(F)F)cc1)Nc1cccc(S(=O)(=O)NC2=NCCCCC2)c1,-11.2%,-3.0,-17.1%,6.2%,-7.5%,-5.6
O=C(CSc1nnc(-c2ccccc2Cl)o1)N1CCCC1,-0.5%,-4.4,7.08µM*,3.8%,5.0%,-0.1
COc1cccc(Cn2c(CNC(=O)CCc3ccccc3)nc3cccnc32)c1,0.4%[57.1 µM],.,.,3.8%,22.2%[57.1 µM],.
CC(C)C(=O)Nc1nc2ccc(S(C)(=O)=O)cc2s1,-2.9%,-11.5,11.2µM*,1.8%,13.9%,-1.6
CCN(CC)c1ccc(N=Cc2ccccc2[N+](=O)[O-])cc1,-17.1%,-8.0,-80.1%,11.6%,70.8µM*,-0.2
Cc1cc(C(=O)N/N=C/c2ccc(C)s2)n[nH]1,-13.8%,-20.8,7.08µM*,-1.2%,-13.8%,2.8
O=C(NCc1ccccc1)c1cccc(NC(=O)c2ccco2)c1,-8.1%,-18.3,-46.8%,2.7%,-9.5%,0.7
CC(=O)c1ccc(NC(=O)Nc2ccc3c(c2)nc(C)n3C)cc1,2.7%[57.1 µM],-7.2,3.55µM*,3.5%,12.0%[57.1 µM],-2.0
Cc1ccsc1C(=O)OCc1cc(=O)n2ccsc2n1,10.8%,3.2,?,3.7%,12.2%,-2.0
O=C(CSCc1ccccc1)N1CCN(c2ccccc2)CC1,4.6%,-28.9,11.2µM*,1.5%,7.2%,0.3
O=C(C[n+]1cc(Br)cc(Br)c1)c1ccc2ccccc2c1,-11.2%,.,11.2%,.,?,.
COc1ccc(NC(=O)c2cc(C)on2)cc1,3.8%,10.5,7.08µM*,-2.8%,9.2%,-0.7
SMILES,TrxR1 substrate,Giardia killer,BRCA1 expr up,IDH1 R132H inh,TrxR1 inh,IL-2 act
Clc1ccccc1-c1nc2ccccc2[nH]1,5.0%,-16.2,?,-2.6%,29.7%,-0.9
CCCc1cc(NC(=O)CCl)n(-c2ccccc2)n1,-1.4%,-25.5,-31.8%,7.4%,50.1µM*,-2.4
O=C(OCc1cccc([N+](=O)[O-])c1)c1cnccn1,-0.9%,-23.8,5.7%,-7.9%,7.3%,0.1
Cn1cnc2c(=O)oc3ccc(S(=O)(=O)N4CCN(c5ccccc5F)CC4)cc3c21,5.9%,.,.,-1.1%,18.6%,.
CCC(C)C(=O)Nc1nc2ccc(S(C)(=O)=O)cc2s1 (stereo not given),5.0%,-10.1,93.8%,3.0%,4.6%[57.1 µM],0.2
O=C(CNc1ccccc1)N/N=C/c1ccc([N+](=O)[O-])o1,4.4%,-104.5*,-111.6%,6.2%,-68.3%[57.1 µM],0.5
O=[N+]([O-])c1ccc(/C=N/NC(=S)Nc2ccccc2F)o1,-10.5%,-16.4,8.4%,4.8%,-55.3%,-5.5
O=C(NCc1ccccc1Cl)C(=O)NCC(c1ccc2c(c1)OCO2)N1CCOCC1 (stereo not given),4.1%[57.1 µM],.,.,51.0%,14.1%[57.1 µM],.
Brc1cccc[n+]1Cc1ccccc1C[n+]1ccccc1Br,0.0%,.,8.0%,.,-25.7%,.
Clc1ccc(Cn2c(/C=C/c3ccco3)nc3ccccc32)cc1,12.6%,-4.1,64.7%,1.3%,44.7µM*,-2.4
C=CCc1ccccc1OCCn1c(C2CC(=O)N(Cc3ccc(F)cc3)C2)nc2ccccc21 (stereo not given),0.1%,.,0.0%,1.2%,13.4%,.
Cc1cc(C)cc(-n2ccn(CC(=O)c3ccc(F)cc3)c(=O)c2=O)c1,6.0%,.,.,5.6%,23.0%,.
Cn1c(=O)c2c(nc(OC/C=C/c3ccccc3)n2C)n(C)c1=O,8.3%,0.7,2.3%,9.4%,44.7µM*,-1.9
COC(=O)Cc1c(C)c2ccc3c(c2oc1=O)CN(Cc1ccccc1Cl)CO3,i,.,.,-0.4%,?,.
COc1ccc(OC)c(NC(=O)c2nc(S(=O)(=O)Cc3ccc(F)cc3)ncc2Cl)c1,1.0%,.,.,0.0%,0.708µM*,.
Cc1cc(C(=O)CSc2ccc3c(c2)OCCO3)c(C)n1C1CC1,13.4%[57.1 µM],-25.8,11.2µM*,6.3%,13.1%[57.1 µM],-3.6
COc1ccc2oc(-c3ccc(C)c(NC(=O)c4cccnc4)c3)nc2c1,13.5%[57.1 µM],.,.,2.4%,59.8%[57.1 µM],.
Cc1ccc(NC(=S)NCCSc2ccc(Cl)cc2)cc1,4.9%,3.3,-12.8%,-7.7%,2.5%[57.1 µM],-0.5
Cc1cccc(-c2cnc3cccnn23)c1,.,.,?,.,.,0.1

# Assay outcomes: PubChem BioAssay, National Center for Advancing Translational Sciences (NCATS)
